# According to PubChem BioAssay (NCATS):
# Inconclusive results are not listed. A call without a number means that no potency is given here. Unmarked numbers belong to inactive results. Calls of active or inactive are those of the source. Unless noted, calls come from the whole dose curve; as a rule, active = well fitted curve in the direction sought with a large enough effect; inconclusive = small, poorly fitted or top-dose-only effect, or another doubt; inactive = no such curve, though single readings can be large; an effect the other way counts as inactive or inconclusive.
# Key:
# [1] = molecular target: Voltage-gated inwardly rectifying potassium channel KCNH2 (Homo sapiens) (UniProt Q12809); assay: qHTS Assay for Small Molecule Inhibitors of the Human hERG Channel Activity (AID 588834);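 note: lower thallium flux fluorescence means stronger hERG block; nearly all actives have a fitted effect of over 50% in size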; note: potency is the fitted concentration of half-maximal effect
# Outline: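 Kinetic FDSS fluorescence; U2OS + hERG BacMam (~100 virus particles/cell); FluxOR Tl+ flux; ~10 min cpd; AC50 (Hill).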
# [2] = molecular target: Luciferin 4-monooxygenase (Photinus pyralis) (UniProt P08659); assay: Biochemical firefly luciferase enzyme assay for NPC (AID 624030); note: nearly all actives have a fitted effect of over 70% in size; note: potency is the fitted concentration of half-maximal effect
# Outline: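 Direct inhibition of firefly luciferase enzyme (10 nM final, 50 mM Tris Acetate) assessed by luminescence within 5 minutes. Percent activity scaled between DMSO and PTC124 positive control, with concentration-effect curves classified by fit quality and response.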
# [3] = S16 Schwann cell viability assay (CellTiter-Glo assay) (AID 624031); note: nearly all actives have a fitted effect of over 70% in size; note: potency is the fitted concentration of half-maximal effect
# Outline: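 This viability control uses native rat S16 Schwann cells grown in DMEM plus 10% FBS. After a 24 h compound treatment at 37 °C, CellTiter-Glo luminescence reports ATP content, scaled against DMSO-treated and cell-free wells.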
# [4] = S16 Schwann cell PMP22 intronic element firefly luciferase assay (AID 624032); note: nearly all actives have a fitted effect of over 30% in size; note: potency is the fitted concentration of half-maximal effect
# Outline: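 Luciferase reporter of PMP22 intronic-element expression in stably transfected S16 rat Schwann cells, read by ONE-Glo luminescence after 24 h compound exposure at 37 C. Activity scaled between DMSO (0%) and positive-control PTC124; concentration-effect curves quality-classified.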
# [5] = S16 Schwann cell PMP22 intronic element beta-lactamase assay (AID 624044; calls by dose curve; note: nearly all actives have a fitted effect of over 15% in size); conditions: S16 rat Schwann cells, PMP22 element beta-lactamase FRET, 24 h; ratio activity, negative = inhibition: at 38.3 µM (top of the series) unless noted
# Outline: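 Rat S16 Schwann cells with beta-Lac driven by a PMP22 intronic element, compound-treated 24 h at 37 °C. LiveBLAzer FRET B/G read: 460 nm normalized to potassium clavulanate vs DMSO; 535 nm FRET as viability; concentration-effect curves classified.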
# Chain of Luciferin 4-monooxygenase (Photinus pyralis) (P08659 whole entry, looked up): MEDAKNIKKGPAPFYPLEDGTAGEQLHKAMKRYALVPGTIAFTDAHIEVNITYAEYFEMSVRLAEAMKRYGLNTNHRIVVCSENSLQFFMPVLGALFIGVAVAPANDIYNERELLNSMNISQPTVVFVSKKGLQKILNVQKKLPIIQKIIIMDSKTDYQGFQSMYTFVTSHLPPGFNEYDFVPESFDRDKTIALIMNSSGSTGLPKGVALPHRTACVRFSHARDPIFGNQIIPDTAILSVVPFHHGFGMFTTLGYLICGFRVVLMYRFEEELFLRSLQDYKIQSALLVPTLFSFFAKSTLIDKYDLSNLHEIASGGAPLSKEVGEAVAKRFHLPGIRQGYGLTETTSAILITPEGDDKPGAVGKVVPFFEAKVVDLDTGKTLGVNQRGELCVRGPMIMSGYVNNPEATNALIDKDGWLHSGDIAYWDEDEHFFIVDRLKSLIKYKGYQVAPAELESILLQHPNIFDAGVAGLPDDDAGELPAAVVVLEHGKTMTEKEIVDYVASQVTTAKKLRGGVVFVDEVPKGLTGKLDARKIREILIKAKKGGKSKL
# Chain of Voltage-gated inwardly rectifying potassium channel KCNH2 (Homo sapiens) (Q12809 whole entry, looked up): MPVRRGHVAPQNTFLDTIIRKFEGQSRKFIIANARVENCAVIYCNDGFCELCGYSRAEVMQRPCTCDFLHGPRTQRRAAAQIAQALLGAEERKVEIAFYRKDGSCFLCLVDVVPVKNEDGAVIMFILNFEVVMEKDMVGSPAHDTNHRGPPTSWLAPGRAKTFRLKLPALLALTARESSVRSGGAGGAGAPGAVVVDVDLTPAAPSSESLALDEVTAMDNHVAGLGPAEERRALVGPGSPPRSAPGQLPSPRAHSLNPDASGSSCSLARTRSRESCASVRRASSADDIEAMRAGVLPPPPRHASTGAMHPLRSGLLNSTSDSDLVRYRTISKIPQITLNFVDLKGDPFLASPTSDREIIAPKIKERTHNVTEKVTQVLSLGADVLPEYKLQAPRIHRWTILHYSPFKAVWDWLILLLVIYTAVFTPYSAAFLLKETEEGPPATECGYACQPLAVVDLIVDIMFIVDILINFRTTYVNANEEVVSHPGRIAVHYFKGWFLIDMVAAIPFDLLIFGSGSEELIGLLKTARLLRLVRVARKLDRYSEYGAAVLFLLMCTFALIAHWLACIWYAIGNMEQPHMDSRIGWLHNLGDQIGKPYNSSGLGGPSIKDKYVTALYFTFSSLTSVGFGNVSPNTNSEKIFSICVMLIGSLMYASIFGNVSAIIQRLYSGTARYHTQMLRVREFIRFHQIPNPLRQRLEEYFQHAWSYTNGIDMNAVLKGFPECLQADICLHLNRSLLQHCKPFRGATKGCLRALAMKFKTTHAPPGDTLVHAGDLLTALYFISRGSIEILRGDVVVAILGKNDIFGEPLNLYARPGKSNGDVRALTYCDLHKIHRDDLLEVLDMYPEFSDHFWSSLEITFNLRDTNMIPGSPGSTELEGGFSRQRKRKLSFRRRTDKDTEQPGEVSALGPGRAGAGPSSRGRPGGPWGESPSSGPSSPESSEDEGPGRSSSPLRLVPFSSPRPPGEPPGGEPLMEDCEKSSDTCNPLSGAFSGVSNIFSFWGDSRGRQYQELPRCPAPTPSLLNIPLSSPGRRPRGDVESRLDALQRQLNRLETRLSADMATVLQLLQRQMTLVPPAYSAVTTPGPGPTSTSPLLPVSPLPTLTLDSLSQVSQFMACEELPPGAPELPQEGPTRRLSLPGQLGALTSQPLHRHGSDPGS
SMILES,Potency [1],Potency [2],Potency [3],Potency [4],"ratio activity, negative = inhibition [5] [%]"
Cc1cc(-c2ccc(N=Nc3c(S(=O)(=O)O)cc4cc(S(=O)(=O)O)cc(N)c4c3O)c(C)c2)ccc1N=Nc1c(S(=O)(=O)O)cc2cc(S(=O)(=O)O)cc(N)c2c1O,inactive,9.07 µM (active),12.8 µM (active),12.8 µM (active),–
OCC1(CO)COC(C(Cl)(Cl)Cl)OC1,inactive,inactive,inactive,inactive,–
CN1C(=O)OC(C)(C)C1=O,inactive,inactive,inactive,inactive,–
CCCCC[C@H](O)/C=C/[C@@H]1[C@H]2C/C(=C/CCCC(=O)O)O[C@H]2C[C@H]1O,inactive,inactive,inactive,inactive,–
NC(=O)C1c2ccccc2CCc2ccccc21,inactive,inactive,inactive,inactive,–
FC(F)OC(Cl)C(F)(F)F (centres undefined),inactive,inactive,inactive,inactive,–
CS(=O)(=O)c1ccc([C@@H](O)[C@@H](COC(=O)CN)NC(=O)C(Cl)Cl)cc1,inactive,inactive,inactive,inactive,–
CCc1ncnc2cc(OC)c(OC)cc12,inactive,inactive,inactive,inactive,–
NCC[C@H](O)C(=O)N[C@@H]1C[C@H](N)[C@@H](O[C@H]2O[C@H](CN)CC[C@H]2N)[C@H](O)[C@H]1O[C@H]1O[C@H](CO)[C@@H](O)[C@H](N)[C@H]1O,inactive,inactive,inactive,inactive,–
CCOC(=S)SSC(=S)OCC,inactive,inactive,inactive,inactive,–
COC(=O)CCC[N+](C)(C)C,inactive,inactive,inactive,inactive,–
c1ccc(-n2cnnn2)cc1,inactive,inactive,inactive,inactive,–
CCCC(=O)O,inactive,inactive,inactive,inactive,–
O=S(=O)(O)CCCS(=O)(=O)O,inactive,inactive,inactive,inactive,–
C[C@H](O)CN(C)C,inactive,inactive,inactive,inactive,–
FCOC(C(F)(F)F)C(F)(F)F,inactive,inactive,inactive,inactive,–
Nc1ncnc2c1ncn2CCOCP(=O)(O)O,inactive,inactive,inactive,inactive,–
CCCC(CCC)C(=O)OC1C[C@H]2CC[C@@H](C1)[N+]2(C)C (some centres undefined),inactive,inactive,inactive,inactive,–
CN1C(=O)C[C@@H](C(=O)N[C@@H](Cc2cnc[nH]2)C(=O)N2CCC[C@H]2C(N)=O)NC1=O,inactive,inactive,inactive,inactive,–

SMILES,Potency [1],Potency [2],Potency [3],Potency [4],"ratio activity, negative = inhibition [5] [%]"
CNC(=O)[C@H](Cc1c[nH]c2ccccc12)NC(=O)[C@@H](CC(=O)NO)CC(C)C,inactive,inactive,inactive,inactive,–
O=C(CCCCCCCCCCCCC1CCCC1)Nc1ccc(S(=O)(=O)c2ccc(NC(=O)CCCCCCCCCCCCC3CCCC3)cc2)cc1,inactive,inactive,inactive,inactive,–
Nc1nc(=O)n([C@@H]2CS[C@H](CO)O2)cc1F,inactive,inactive,inactive,inactive,–
O=C(O)CCC/C=C\C[C@@H]1[C@@H](/C=C/[C@@H](O)COc2cccc(Cl)c2)[C@H](O)C[C@@H]1O,inactive,inactive,inactive,inactive,–
CC1(C)S[C@@H]2[C@H](NC(=O)C3(N)CCCCC3)C(=O)N2[C@H]1C(=O)O,inactive,inactive,inactive,inactive,–
CC(C)c1nc(N(C)S(C)(=O)=O)nc(-c2ccc(F)cc2)c1/C=C/C(O)CC(O)CC(=O)O (centres undefined),14.1 µM (active),inactive,inactive,inactive,–
CC(=O)Nc1ccc(NC(=S)NC(=O)c2ccc(C(C)(C)C)cc2)cc1,8.91 µM (active),inactive,inactive,inactive,–
OC1OC[C@@H](O)[C@H](O)[C@@H]1O (some centres undefined),inactive,inactive,inactive,inactive,–
S=C=Nc1ccc(N=C=S)cc1,inactive,inactive,inactive,inactive,–
CC1C(=O)CC2C3(C)CCC2(C(C)C(=O)O)C(=O)C13 (centres undefined),inactive,inactive,inactive,inactive,–
CCOc1ccc(S(=O)(=O)O)c2cccnc12,inactive,inactive,inactive,inactive,–
C[C@H](N)C(=O)N[C@@H](C)P(=O)(O)O,inactive,inactive,inactive,inactive,–
C[Se]CC[C@H](N)C(=O)O,inactive,inactive,inactive,inactive,–
O=C(O)c1ccc(OCCn2ccnc2)cc1,inactive,inactive,inactive,inactive,–
Cc1cc(C(=O)NCCc2ccc(S(=O)(=O)NC(=O)NN3CCCCCC3)cc2)no1,inactive,inactive,inactive,inactive,–
COC(=O)[C@@H](N)CS,inactive,inactive,inactive,inactive,–
CCCCC(CC)CCC(CC(C)C)OS(=O)(=O)O (centres undefined),inactive,inactive,inactive,inactive,–
COc1cc2c(cc1OC)[C@@H](Cc1cc(OC)c(OC)c(OC)c1)[N+](C)(CCCOC(=O)CC/C=C/CCC(=O)OCCC[N+]1(C)CCc3cc(OC)c(OC)cc3[C@H]1Cc1cc(OC)c(OC)c(OC)c1)CC2 (some centres undefined),inactive,inactive,inactive,inactive,-5.32
